The target in test [1] is Androgen Receptor/SRC-1 Co-activator, AR (gene 367) (UniProt P10275). As to the kind of experiment: OT_AR_ARSRC1_0480: Odyssey Thera (OT) 8-hour HEK293T Protein-Complementation Assay for Androgen Receptor/SRC-1 Co-activator (AID 2283354).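 Further: hits raise the complementation signal above DMSO so AC50 marks enhancers.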 In a few lines: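 Reconstituted split-Venus YFP signal from AR–SRC-1 interaction, read by imaging 8 h post-dose in stable HEK293T lines. The 488 nm nucleus-to-cytoplasm ratio (≥400 cells/image) was fitted upward against DMSO.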

Test [2] addresses Estrogen receptor beta (Homo sapiens) (UniProt Q92731). Briefly: OT_ER_ERbERb_0480: Odyssey Thera (OT) 8-hour HEK293T Protein-Complementation Assay for Estrogen Receptor-beta/-beta Homodimer (AID 2283357).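 Further: active means signal gain over DMSO baseline.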 Summed up:
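ER-beta LBD homodimer PCA stably expressed in HEK293T; 8 h compound exposure, then formaldehyde fixation and Draq5 staining. Gain in nuclear/cytoplasmic fluorescence intensity versus DMSO vehicle, read on laser scanning cytometer.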

For test [3], the target named is Estrogen receptor (Homo sapiens) (UniProt P03372). As to the kind of experiment: OT_ER_ERaERa_1440: Odyssey Thera (OT) 24-hour HEK293T Protein-Complementation Assay for Estrogen Receptor-alpha/-alpha Homodimer (AID 2283349).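 Further: hits raise fluorescence above DMSO for agonists and antagonists alike.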 Summed up:
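HEK293T, stable ERα LBD (aa 310-547) homodimer PCA; 24 h compound exposure; mean fluorescence intensity (nuclear for agonists, nuclear plus cytoplasmic for antagonists) vs vehicle; positive fitting direction, DMSO baseline.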

Test [4] shares this target. As to the kind of experiment: OT_ER_ERaERa_0480: Odyssey Thera (OT) 8-hour HEK293T Protein-Complementation Assay for Estrogen Receptor-alpha/-alpha Homodimer (AID 2283351).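 Further: rise in fluorescence from reassembled reporter fragments on ERα LBD homodimer in nucleus or whole cell.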 In a few lines:
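Measures ERα LBD (aa 310-547) homodimer complementation in stably transfected HEK293T at 8 h post-dose, with fluorescence intensity quantified on a laser scanning cytometer relative to DMSO controls.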

Test [5] has as its target T1, Estrogen receptor (Homo sapiens) + Estrogen receptor beta (Homo sapiens) (UniProt P03372+Q92731). As to the kind of experiment: OT_ER_ERaERb_0480: Odyssey Thera (OT) 8-hour HEK293T Protein-Complementation Assay for Estrogen Receptor-alpha/-beta Heterodimer (AID 2283352). In a few lines: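 Human HEK293T cells were treated for 8 hours and receptor heterodimerisation was detected through reconstitution of a fluorescent reporter split between ER-alpha and ER-beta ligand-binding domains. Activity was analysed as gain of signal against DMSO.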

Test [6] has as its target T1, Estrogen receptor (Homo sapiens) + Estrogen receptor beta (Homo sapiens). As to the kind of experiment: OT_ER_ERaERb_1440: Odyssey Thera (OT) 24-hour HEK293T Protein-Complementation Assay for Estrogen Receptor-alpha/-beta Homodimer (AID 2283356).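 Further: heteromer of ER alpha and ER beta binding domains; hits raise reporter fluorescence and both agonists and antagonists give an increase.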 Summed up:
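24 h exposure; HEK293T PCA cells with ERα/ERβ LBD fragments; signal rise in nuclear or whole-cell fluorescence over vehicle.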

Test [7] deals with Retinoic acid receptor alpha (Homo sapiens) (UniProt P10276). Briefly: NVS_NR_hRAR_Antagonist: NovaScreen (NVS) Nuclear Receptor Binding Assay for human Retinoic Acid Alpha Receptor Antagonism (RAR) (AID 2283358). In a few lines:
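RARalpha antagonism was read by TR-FRET as loss of binding signal versus DMSO, 2 h after chemical addition, in a biochemical format. Single-concentration duplicates (25 uM) were run first, and actives were retested in concentration series.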

Test [8] addresses Estrogen receptor (Homo sapiens) (UniProt P03372). Briefly: NVS_NR_hER: NovaScreen (NVS) Nuclear Receptor Binding Assay for human Estrogen Receptor (ER) (AID 2283348). In a few lines:
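Cell-free MCF7-derived ER preparation, specific radioligand displaced by test compound, read by scintillation counting 18 h post-dosing. Duplicate single-point 25 uM screen, then concentration-response confirmation; DMSO baseline.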

The target of test [9] is rat Mineralocorticoid Receptor (MR), Nr3c2 (gene 25672) (UniProt P22199). Briefly: NVS_NR_rMR: NovaScreen (NVS) Nuclear Receptor Binding Assay for rat Mineralocorticoid Receptor (MR) (AID 2283355). Summed up:
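Primary HTS ran in duplicate at a single 25 uM concentration, with concentration-series follow-up for actives. Receptor source: adrenalectomized rat brain supernatant, cell-free. Radioligand displacement read by scintillation at 24 h, relative to DMSO baseline.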

Test [10] concerns the target chimpanzee Androgen Receptor (AR), AR (gene 747460) (UniProt O97775). As to the kind of experiment: NVS_NR_cAR: NovaScreen (NVS) Nuclear Receptor Binding Assay for chimpanzee Androgen Receptor (AR) (AID 2283346).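 Further: radioligand displacement from AR measured by scintillation counting in a cell-free assay; a loss of bound radioligand signal versus DMSO counts as binding.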 In a few lines:
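Cell-free competition binding with insect-cell (Sf9/Sf21) extracted chimpanzee AR; scintillation signal from lysate at 72 h. Screened in duplicate at 25 uM, then concentration-response for actives; fitting relative to DMSO.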

The target in test [11] is Bile acid receptor (Homo sapiens) (UniProt Q96RI1). As to the kind of experiment: NVS_NR_hFXR_Antagonist: NovaScreen (NVS) Nuclear Receptor Binding Assay for human Farnesoid X Receptor Antagonism (FXR) (AID 2283350). Summed up:
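Antagonist-format time-resolved FRET binding assay with extracted human receptor protein, read 1 hour after compound addition. Compounds first screened at 25 uM in duplicate, then actives tested in concentration series, with loss of signal relative to DMSO.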

Molecules are shown by their SMILES. Results filed as inconclusive are left out. Active and inactive are the calls of the source. How the source made its calls: active means hit-call score of the fitted dose curve at least 0.9, where 1 is the maximum; inconclusive means response in the unintended direction; inactive means score below 0.9.

Data on 16 compounds can be found in PubChem BioAssay (EPA / NIEHS).

Sequence of Retinoic acid receptor alpha (Homo sapiens) (P10276 whole entry, looked up): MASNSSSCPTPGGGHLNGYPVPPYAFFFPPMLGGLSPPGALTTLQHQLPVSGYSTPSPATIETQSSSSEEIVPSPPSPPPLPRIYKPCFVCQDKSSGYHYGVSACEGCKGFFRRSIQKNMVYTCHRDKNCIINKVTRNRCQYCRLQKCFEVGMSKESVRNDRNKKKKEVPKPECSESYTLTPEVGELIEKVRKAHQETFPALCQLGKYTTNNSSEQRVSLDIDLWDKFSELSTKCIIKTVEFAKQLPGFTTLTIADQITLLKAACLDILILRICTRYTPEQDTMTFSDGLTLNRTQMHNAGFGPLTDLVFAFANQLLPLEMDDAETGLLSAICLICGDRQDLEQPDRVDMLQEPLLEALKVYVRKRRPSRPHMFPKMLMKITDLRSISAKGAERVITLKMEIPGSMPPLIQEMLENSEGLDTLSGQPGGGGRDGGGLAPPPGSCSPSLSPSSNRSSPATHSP
Sequence of Androgen Receptor/SRC-1 Co-activator, AR (gene 367) (P10275 whole entry, looked up): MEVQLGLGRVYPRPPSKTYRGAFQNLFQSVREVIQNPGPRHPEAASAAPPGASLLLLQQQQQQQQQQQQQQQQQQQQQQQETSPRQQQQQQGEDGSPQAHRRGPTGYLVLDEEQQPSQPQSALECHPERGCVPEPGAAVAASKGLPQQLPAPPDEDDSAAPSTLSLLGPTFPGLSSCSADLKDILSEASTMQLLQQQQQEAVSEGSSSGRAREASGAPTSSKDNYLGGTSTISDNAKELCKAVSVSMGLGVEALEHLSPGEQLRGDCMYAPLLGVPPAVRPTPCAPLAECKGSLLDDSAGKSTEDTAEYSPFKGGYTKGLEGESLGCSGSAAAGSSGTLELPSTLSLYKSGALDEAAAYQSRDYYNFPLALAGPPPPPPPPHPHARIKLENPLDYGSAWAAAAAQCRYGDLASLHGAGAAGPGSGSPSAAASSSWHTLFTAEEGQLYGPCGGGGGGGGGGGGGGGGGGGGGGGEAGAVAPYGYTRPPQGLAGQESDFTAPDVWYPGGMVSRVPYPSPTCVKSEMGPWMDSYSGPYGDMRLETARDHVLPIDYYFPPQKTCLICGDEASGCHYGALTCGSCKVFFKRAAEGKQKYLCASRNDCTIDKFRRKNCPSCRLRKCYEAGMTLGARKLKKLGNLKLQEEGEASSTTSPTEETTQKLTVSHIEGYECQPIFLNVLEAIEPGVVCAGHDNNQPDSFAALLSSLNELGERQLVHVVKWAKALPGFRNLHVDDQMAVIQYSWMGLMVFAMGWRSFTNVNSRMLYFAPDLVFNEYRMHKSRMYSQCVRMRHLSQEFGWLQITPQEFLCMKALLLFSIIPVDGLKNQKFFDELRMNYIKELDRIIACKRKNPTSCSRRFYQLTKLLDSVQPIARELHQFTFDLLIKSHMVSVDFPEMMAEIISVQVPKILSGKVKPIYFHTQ
Sequence of Estrogen receptor (Homo sapiens) (P03372 whole entry, looked up, the tested form may be a part): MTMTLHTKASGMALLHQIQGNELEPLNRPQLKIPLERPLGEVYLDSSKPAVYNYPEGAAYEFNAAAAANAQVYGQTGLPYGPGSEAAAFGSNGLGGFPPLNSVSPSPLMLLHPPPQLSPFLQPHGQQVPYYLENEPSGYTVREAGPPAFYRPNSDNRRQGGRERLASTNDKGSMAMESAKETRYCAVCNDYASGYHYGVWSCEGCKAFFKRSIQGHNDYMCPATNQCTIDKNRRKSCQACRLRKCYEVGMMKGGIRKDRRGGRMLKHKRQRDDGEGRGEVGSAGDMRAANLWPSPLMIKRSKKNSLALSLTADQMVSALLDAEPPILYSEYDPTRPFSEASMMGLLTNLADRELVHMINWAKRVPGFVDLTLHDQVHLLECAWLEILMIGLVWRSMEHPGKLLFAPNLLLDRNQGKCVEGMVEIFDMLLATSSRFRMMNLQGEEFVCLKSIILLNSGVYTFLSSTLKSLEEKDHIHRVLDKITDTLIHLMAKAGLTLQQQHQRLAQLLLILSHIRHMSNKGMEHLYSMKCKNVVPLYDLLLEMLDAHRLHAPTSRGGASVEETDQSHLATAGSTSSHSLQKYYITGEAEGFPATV
T1 sequence (P03372 whole entry, looked up, the tested form may be a part): as above
T1 sequence (Q92731 whole entry, looked up, the tested form may be a part): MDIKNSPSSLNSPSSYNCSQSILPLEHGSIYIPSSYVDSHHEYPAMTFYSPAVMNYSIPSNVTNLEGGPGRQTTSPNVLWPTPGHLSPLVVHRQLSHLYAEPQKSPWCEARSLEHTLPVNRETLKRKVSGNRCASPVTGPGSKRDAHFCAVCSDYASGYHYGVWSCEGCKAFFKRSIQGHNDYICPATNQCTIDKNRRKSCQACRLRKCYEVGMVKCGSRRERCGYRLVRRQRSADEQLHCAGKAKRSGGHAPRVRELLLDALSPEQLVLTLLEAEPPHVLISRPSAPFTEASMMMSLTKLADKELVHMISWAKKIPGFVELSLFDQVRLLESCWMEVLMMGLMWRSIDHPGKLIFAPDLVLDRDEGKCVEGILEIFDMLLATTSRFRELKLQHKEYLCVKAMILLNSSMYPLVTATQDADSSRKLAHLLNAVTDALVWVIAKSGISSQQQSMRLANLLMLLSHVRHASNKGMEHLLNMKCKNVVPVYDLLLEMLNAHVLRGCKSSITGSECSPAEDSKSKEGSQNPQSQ
Sequence of Estrogen receptor beta (Homo sapiens) (Q92731 whole entry, looked up, the tested form may be a part): as above
Sequence of Bile acid receptor (Homo sapiens) (Q96RI1 whole entry, looked up): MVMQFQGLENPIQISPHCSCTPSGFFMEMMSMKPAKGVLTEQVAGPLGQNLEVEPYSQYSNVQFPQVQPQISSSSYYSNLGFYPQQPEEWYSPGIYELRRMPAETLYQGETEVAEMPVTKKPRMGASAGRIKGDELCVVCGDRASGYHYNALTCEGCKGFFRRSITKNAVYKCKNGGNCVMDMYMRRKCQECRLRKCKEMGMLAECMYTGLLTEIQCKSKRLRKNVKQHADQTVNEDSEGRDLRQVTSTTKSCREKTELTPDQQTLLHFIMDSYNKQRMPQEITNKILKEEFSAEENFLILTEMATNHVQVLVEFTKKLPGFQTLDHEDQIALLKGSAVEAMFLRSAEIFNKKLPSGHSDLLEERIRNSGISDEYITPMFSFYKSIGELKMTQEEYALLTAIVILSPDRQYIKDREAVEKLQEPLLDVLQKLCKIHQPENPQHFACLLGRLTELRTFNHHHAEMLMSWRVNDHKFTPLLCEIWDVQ
Sequence of rat Mineralocorticoid Receptor (MR), Nr3c2 (gene 25672) (P22199 whole entry, looked up): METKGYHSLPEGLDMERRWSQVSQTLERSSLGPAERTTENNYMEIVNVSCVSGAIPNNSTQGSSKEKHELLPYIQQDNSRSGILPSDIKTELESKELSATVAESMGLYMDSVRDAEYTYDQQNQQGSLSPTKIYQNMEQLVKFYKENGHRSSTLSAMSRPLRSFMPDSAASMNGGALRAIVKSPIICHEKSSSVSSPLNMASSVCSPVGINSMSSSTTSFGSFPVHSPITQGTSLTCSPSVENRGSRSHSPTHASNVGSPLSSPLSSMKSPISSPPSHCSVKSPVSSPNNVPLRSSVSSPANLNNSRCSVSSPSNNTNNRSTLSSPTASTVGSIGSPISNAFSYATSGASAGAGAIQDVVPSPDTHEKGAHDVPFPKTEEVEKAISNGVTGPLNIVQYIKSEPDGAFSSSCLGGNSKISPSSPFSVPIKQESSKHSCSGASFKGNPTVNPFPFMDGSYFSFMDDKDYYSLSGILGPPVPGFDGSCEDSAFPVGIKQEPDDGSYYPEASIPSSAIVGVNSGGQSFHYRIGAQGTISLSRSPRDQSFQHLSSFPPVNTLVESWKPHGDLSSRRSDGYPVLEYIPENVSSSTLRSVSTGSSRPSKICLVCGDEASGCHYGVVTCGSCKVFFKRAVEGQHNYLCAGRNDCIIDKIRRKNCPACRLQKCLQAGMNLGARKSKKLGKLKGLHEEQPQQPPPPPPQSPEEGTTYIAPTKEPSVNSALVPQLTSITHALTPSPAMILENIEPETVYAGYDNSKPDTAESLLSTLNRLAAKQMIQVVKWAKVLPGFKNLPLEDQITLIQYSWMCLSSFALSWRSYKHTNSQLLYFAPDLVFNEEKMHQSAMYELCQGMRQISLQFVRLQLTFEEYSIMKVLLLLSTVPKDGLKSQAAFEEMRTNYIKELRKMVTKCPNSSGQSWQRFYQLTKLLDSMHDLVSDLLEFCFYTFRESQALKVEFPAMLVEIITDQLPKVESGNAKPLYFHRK
Sequence of chimpanzee Androgen Receptor (AR), AR (gene 747460) (O97775 whole entry, looked up): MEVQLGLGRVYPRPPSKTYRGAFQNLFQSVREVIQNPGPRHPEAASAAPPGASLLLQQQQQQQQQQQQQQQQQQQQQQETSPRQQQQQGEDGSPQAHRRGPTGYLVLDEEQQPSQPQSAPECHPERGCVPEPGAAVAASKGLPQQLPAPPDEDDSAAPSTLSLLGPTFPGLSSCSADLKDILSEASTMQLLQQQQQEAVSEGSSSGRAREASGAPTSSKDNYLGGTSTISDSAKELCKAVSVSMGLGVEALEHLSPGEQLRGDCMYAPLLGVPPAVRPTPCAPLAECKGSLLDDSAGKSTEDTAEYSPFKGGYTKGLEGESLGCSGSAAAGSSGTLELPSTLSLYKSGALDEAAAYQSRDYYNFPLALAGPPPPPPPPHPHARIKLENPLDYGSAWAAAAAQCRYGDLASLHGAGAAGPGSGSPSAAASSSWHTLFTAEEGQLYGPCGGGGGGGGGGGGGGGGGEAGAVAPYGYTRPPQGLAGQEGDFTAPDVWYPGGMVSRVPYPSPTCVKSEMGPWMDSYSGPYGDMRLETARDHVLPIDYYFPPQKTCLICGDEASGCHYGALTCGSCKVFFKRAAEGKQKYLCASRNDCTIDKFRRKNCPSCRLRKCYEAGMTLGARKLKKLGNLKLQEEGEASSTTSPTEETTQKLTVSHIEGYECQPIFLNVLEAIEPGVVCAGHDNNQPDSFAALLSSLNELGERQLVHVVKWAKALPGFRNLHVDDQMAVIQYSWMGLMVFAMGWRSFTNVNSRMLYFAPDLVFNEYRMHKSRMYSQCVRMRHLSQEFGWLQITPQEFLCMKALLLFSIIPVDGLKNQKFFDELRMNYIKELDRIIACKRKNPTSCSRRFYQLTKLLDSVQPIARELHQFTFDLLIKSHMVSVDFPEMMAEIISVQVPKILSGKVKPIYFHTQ

As to `CCOC(=O)C(C)Oc1ccc(Oc2nc3ccc(Cl)cc3o2)cc1` (configuration not stated), the compound was classed as inactive in [1] and in test [2].

As to `CCCN(CCC)c1c([N+](=O)[O-])cc(C(F)(F)F)c(N)c1[N+](=O)[O-]`, the compound was called inactive in test [3], in test [4], in test [6], in test [2] and in test [7]. The AC50 in test [5] was 0.428 µM (active).

For `CCCCOC(=O)[C@@H](C)Oc1ccc(Oc2ccc(C(F)(F)F)cn2)cc1`, the compound was called inactive in test [3], in test [4], in test [5], in test [6] and in [2].

As to `CCCCCOC(=O)COc1cc(N2C(=O)C3=C(CCCC3)C2=O)c(F)cc1Cl`, the result in test [8], in test [3], in test [4], in test [6] and in test [7] was inactive.

As for `O=C(O)c1ccccc1`, the compound was classed as inactive in [8], in [3] and in test [4].

Consider `COC(=O)c1ccc(I)cc1S(=O)(=O)NC(=O)Nc1nc(C)nc(OC)n1`, for which the compound was classed as inactive in [9] and in [2].

For `COC(=O)c1ccc(CNS(C)(=O)=O)cc1S(=O)(=O)NC(=O)Nc1nc(OC)cc(OC)n1`, the compound was classed as inactive in [8] and in test [7].

With `CSC(=O)c1cccc2nnsc12`, the half-maximal activity concentration (AC50) in test [10] is 1.02 µM (active); in test [1], 22.4 µM (active). The result in test [3] and in test [4] was inactive.

`CCOC(=O)NCCOc1ccc(Oc2ccccc2)cc1`: in test [3], the compound was called inactive.

Take `CC(C)(C)[C@@H](O)[C@@H](Cc1ccc(Cl)cc1)n1cncn1`: the compound was called inactive in [9] and in test [2].

`COC(=O)CSc1cc(N=c2sc(=O)n3n2CCCC3)c(F)cc1Cl`: in [1], the result was inactive.

Take `CCN(CC)C(=O)c1cccc(C)c1`: the compound was called inactive in test [8], in test [3], in test [11], in test [4], in test [6] and in test [2].

Regarding `c1ccc2[nH]c(-c3cscn3)nc2c1`, the result in test [3], in [4], in [1], in test [6] and in [2] was inactive.

`COC(=O)c1ccccc1S(=O)(=O)NC(=O)Nc1nc(OC(F)F)cc(OC(F)F)n1`: the result in test [11] was inactive.

In the case of `CCCCCCC(C)OC(=O)COc1nc(F)c(Cl)c(N)c1Cl` (configuration not stated), the call in test [2] was inactive.

For the compound `CCCOC(=O)c1ccc(C(=O)OCCC)nc1`, the compound was classed as inactive in [3], in test [4], in [5], in [1], in [6] and in [2].
